# Source: PubChem BioAssay (NCATS)
# Inconclusive results are not listed. The source made the active and inactive calls. The call rests on the fitted dose curve; in most records, active means well fitted inhibition curve with a large enough effect; inconclusive means small, poorly fitted or top-dose-only effect; inactive means flat fitted curve, though single readings scatter. Bridge positions count the residues as written; N and C are the ends. Square brackets hold non-standard residues; d marks the D form. Peptide text beside a SMILES is read from it. hArg = N=C(N)NCCCC[C@H](N)C(=O)O; Mpa = O=C(O)CCS
# Tested on: CRL-7250
# Assay: qHTS assay to identify novel small-molecules to repurpose for Merkel cell carcinoma treatment (AID 1296009); further: nearly all actives have a fitted effect of over 60% in size
# Details: MCC and control cell lines, CellTiter-Glo viability, 72 h; at 44.8 µM (top of the series) unless noted
# Text: MCC is a rare and aggressive neuroendocrine skin cancer with limited treatment options. Approximately 80% of MCCs have the Merkel cell polyomavirus (MCPyV) DNA integrated into the host genome (virus-positive: VP-MCC) and viral oncogenes drive oncogenesis. The remaining MCCs are virus-negative (VN-MCC) and are caused by UV mutagenesis. To identify novel treatments for VP-MCC and/or VN-MCC we screened three VP-MCC cell lines (WAGA, MKL-1, MKL-2), three VN-MCC cell lines (MCC-13, MCC-26, UISO), and four immortalized, non-transformed control cell lines (HaCaT, HEK293T, CRL7250, NIH-3T3) against ~2,400 compounds in the NCGC Pharmaceutical Collection (NPC) and ~1,900 compounds in the Mechanism Interrogation PlatE (MiPE). Using cell viability as a readout (CellTiter-Glo assay) we found both overlapping and distinct drugs that can be repurposed for the treatment of VP-MCC and VN-MCC.
# A high-throughput screen was conducted in 1536-well white flat bottom plates (Corning) on a Kalypsys robotic system. Cell lines WAGA, MKL-1, MKL-2, MCC-13, MCC-26, UISO, HaCaT, HEK293T, CRL7250, and NIH-3T3 were screened against 2 small molecule annotated drug libraries NPC and MIPE in dose response (8 and 11 pt. respectively) measuring cell viability after 72 hours of incubation. […] A 1,536 pintool (Kalypsys) was used to transfer 23 nL of compound in DMSO to the 1,536-well assay plates. After 72 hr incubation at 37 degree celsius, 2.5 uL of CellTiter-Glo (Promega) was dispensed into each well using a BiorapTR. Plates were incubated at room temperature for 10 min, transferred to a ViewLux (PerkinElmer) and the luminescence was recorded using an exposure time of 2 seconds. Relative luminescence units (RLUs) were normalized to in-plate controls (no cells as a positive (cytotoxicity) control, DMSO as negative control) and the normalized data was processed using NCATS in-house software.
row,Compound,outcome
1,COP(=S)(OC)Oc1ccc(S(N)(=O)=O)cc1,inactive
2,N[C@@H](CSSC[C@H](N)C(=O)O)C(=O)O,inactive [at 0.588 µM]
3,NC(CSCC(=O)O)C(=O)O (stereo not given),inactive
4,Cc1ccc(Cl)c(OCC(O)CNC(C)(C)C)c1 (stereo not given),inactive
5,CC1(C)[C@@H]2CC[C@@]1(C)C(=O)C2,inactive
6,CCCc1cc(C(N)=S)ccn1,inactive
7,CN(Cc1cc(Br)cc(Br)c1N)C1CCCCC1,inactive
8,O=C(O)CN(CCOCCOCCN(CC(=O)O)CC(=O)O)CC(=O)O,inactive [at 0.588 µM]
9,Cc1cccc(C)c1NC(=O)C(C)N (stereo not given),inactive
10,NC(=O)[C@@H]1CSSCCC(=O)N[C@@H](CCCCN=C(N)N)C(=O)NCC(=O)N[C@@H](CC(=O)O)C(=O)N[C@@H](Cc2c[nH]c3ccccc23)C(=O)N2CCC[C@H]2C(=O)N1 ([Mpa][hArg]GDWPC-NH2; disulfide 1-7),inactive
11,O=C(OCC(O)CO)c1ccccc1Nc1ccnc2cc(Cl)ccc12 (stereo not given),inactive
12,CCNC(=O)NCc1cccc(Cl)c1,inactive
13,COc1cc(N)c(Cl)cc1C(=O)NC1CCN(Cc2ccccc2)CC1,inactive
14,NCCNC(=O)c1ccc(Cl)cn1,inactive
15,CN1CCCCC1CCN1c2ccccc2Sc2ccc(S(C)=O)cc21 (stereo not given),inactive
16,NC(N)=NCCC[C@H](N)C(=O)O,inactive [at 4.96 µM]
17,OC(CCN1CCCCC1)(c1ccccc1)C1CC2C=CC1C2 (stereo not given),inactive
18,C[C@H](O)C(=O)Nc1c(I)c(C(=O)NC(CO)CO)c(I)c(C(=O)NC(CO)CO)c1I,inactive
19,COc1ccc(-c2nc3ccc(C4=NNC(=O)CC4C)cc3[nH]2)cc1 (stereo not given),inactive
20,CNC(=O)Oc1ccc2c(c1)[C@]1(C)CCN(C)[C@@H]1N2C,inactive

row,Compound,outcome
1,CC(C)OC(=O)C(C(=O)OC(C)C)=C1SC=CS1,inactive
2,CSc1ccc(/C=C2/C(C)=C(CC(=O)O)c3cc(F)ccc32)cc1,inactive
3,Cc1nnc2n1-c1sc(CCC(=O)N3CCOCC3)cc1C(c1ccccc1Cl)=NC2,inactive
4,C[C@]12CC[C@H]3[C@@H](CCC4=CC(=O)CC[C@@]43C)[C@@H]1CC[C@@H]2C(=O)O,inactive
5,CCc1ccc(C2CCNCC2)cc1,inactive
6,N[C@H](C(=O)O)[C@@H](O)c1ccc(O)c(O)c1,inactive
7,CCCCCCCCCCCCOS(=O)(=O)O,inactive
8,C=C1C(=C/C=C2\CCC[C@]3(C)[C@@H]([C@H](C)/C=C/[C@@H](O)C4CC4)CC[C@@H]23)C[C@@H](O)C[C@@H]1O,inactive
9,Cc1ccc(Nc2c(F)cccc2Cl)c(CC(=O)O)c1,inactive
10,Cc1cccc(N(C)C(=S)Oc2ccc3ccccc3c2)c1,inactive
11,CN(C)[C@@H](CCOc1cccc2ccccc12)c1ccccc1,inactive
12,O=C(O)CCC(=O)c1ccc(-c2ccccc2)cc1,inactive
13,CN1C[C@@H](NS(=O)(=O)N(C)C)C[C@@H]2c3cccc4c3c(cn4C)C[C@H]21,inactive
14,C(=C\c1ccccc1)/CN1CCN(C(c2ccccc2)c2ccccc2)CC1,inactive
15,CCN(CCCCOC(=O)c1ccc(OC)c(OC)c1)C(C)Cc1ccc(OC)cc1 (stereo not given),inactive
16,CCOC(=O)c1ccc(OC(=O)CCCCCN=C(N)N)cc1,inactive
17,CCOC(=O)C1=C[C@]2(CC)CCCN3CCc4c(n1c1ccccc41)[C@@H]32,inactive
18,Clc1ccc(C(Cn2ccnc2)OCc2c(Cl)cccc2Cl)c(Cl)c1 (stereo not given),inactive
19,C[C@H]1C[C@H]2[C@@H]3CCC4=CC(=O)C=C[C@]4(C)[C@@]3(Cl)[C@@H](O)C[C@]2(C)[C@@]1(O)C(=O)CO,inactive
20,CCn1cc(C(=O)O)c(=O)c2cc(F)c(N3CCN(C)CC3)cc21,inactive [at 17.4 µM]
